Compound activity: PubChem BioAssay, National Center for Advancing Translational Sciences (NCATS)
TRHR enhancer = allosterically enhances the human TRH receptor; enhancement, % at 2 µM; P34981; TRHR cells, fluo-8 calcium fluorescence, EC20 TRH enhancement; hit rate 0.66% among 360,000; in the data active = enhancement above about 30%; note: 0% is about no effect
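TRHR-expressing cells loaded with fluo-8 calcium dye were read kinetically (ex 480/em 530) during compound addition, then stimulated with an EC20 of TRH (10 nM final). Enhancement of the Gq-mediated intracellular calcium response was scored.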
D1 agonist = human D1 receptor agonism; hit rate 1% among 360,000; HEK293 T-REx D1 cells, calcium flux, agonist mode; activation, % at 2 µM; P21728; AID 504660; note: 0% is about no effect
Target sequence (P21728 whole entry, looked up): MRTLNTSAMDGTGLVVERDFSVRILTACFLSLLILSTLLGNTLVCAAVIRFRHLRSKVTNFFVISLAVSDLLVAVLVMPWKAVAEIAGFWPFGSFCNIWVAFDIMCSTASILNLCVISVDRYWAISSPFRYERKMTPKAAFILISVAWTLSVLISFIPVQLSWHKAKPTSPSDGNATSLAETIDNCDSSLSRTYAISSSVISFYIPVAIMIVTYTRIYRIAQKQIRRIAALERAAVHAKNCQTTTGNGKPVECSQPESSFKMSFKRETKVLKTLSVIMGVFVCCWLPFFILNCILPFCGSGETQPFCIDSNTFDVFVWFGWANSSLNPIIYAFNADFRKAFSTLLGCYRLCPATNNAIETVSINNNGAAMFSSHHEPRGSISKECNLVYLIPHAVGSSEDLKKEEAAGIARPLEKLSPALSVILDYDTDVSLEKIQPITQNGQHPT
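Agonism was scored from calcium flux recorded over 180 s (1 read/s) after pintool compound addition, following a 10-cycle baseline. Cells were inducible force-coupled HEK293 TREx D1, plated overnight at 30 C and loaded with no-wash calcium dye.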
D1 PAM = human D1 dopamine receptor positive modulation; HEK293 TREx D1 cells, calcium flux, dopamine EC20 potentiation; P21728; hit rate 0.036% among 360,000; potentiation, % at 10 µM; in the data active = potentiation above about 30%; note: 0% is about no effect
TRHR agonist = activates the human TRH receptor. TRHR cells, calcium flux fluo-8, FDSS agonist mode. activation, % at 2 µM. hit rate 0.18% among 360,000. AID 493084; note: 0% is about no effect
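Steps: seed TRHR cells overnight; add fluo-8 no-wash Ca dye, RT 30 min–1.5 h; record 10 s baseline; pin-transfer compounds; monitor fluorescence 1 cycle/s for the agonist window. Calcium increases flag candidate agonists.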
D1 antag = human D1 dopamine receptor antagonism | hit rate 3.2% among 360,000 | HEK293 TREx D1 cells, calcium flux, dopamine EC80; active compounds read low | activity change, negative = inhibition, % at 10 µM | P21728; in the data active = activity change below about -30%; note: % is set by controls: 0 for no effect and ±100 for the full control effect
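Tetracycline-induced HEK293 T-REx cells with force-coupled D1 receptor were loaded with a no-wash calcium dye. Compound was added after a 10 s baseline and read kinetically for 180 s; EC80 dopamine was then added and calcium flux followed another 180 s.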
* = called active by the depositor; ! = not active in a repeat. An excerpt weighted towards active compounds, which were near 4.7% of everything screened. Cut-off read from the data, not from the text of the source, unless noted: active = activation above about 30%; inactive = the rest.

Screening Cc1cccc(NC(=O)CCN2CC(C)OC(C)C2)c1 (stereo not given) returned TRHR enhancer 35*, D1 agonist 0, D1 PAM 3, TRHR agonist 0 and D1 antag 6.
`COc1ccc(C2CC(c3ccc4ccccc4c3)=NN2C(=O)CNC2CCCCC2)cc1` (stereo not given) gave TRHR enhancer 5, D1 agonist 32*, D1 PAM 1, TRHR agonist 0 and D1 antag 17.
For O=C(O)c1cccc(Nc2ncnc3scc(-c4ccccc4)c23)c1 the results were TRHR enhancer 3, D1 agonist 1, D1 PAM 1, TRHR agonist 2 and D1 antag -4.
Cc1ccccc1NC(=O)N1C2CCC1CC(O)(c1cccnc1)C2 (stereo not given) was read as TRHR enhancer -4, D1 agonist 0, D1 PAM -2, TRHR agonist -1 and D1 antag -34*.
For COc1ccccc1COC(=O)Nc1c(C)nn(C)c1Cl the results were TRHR enhancer -11, D1 agonist 10, D1 PAM -8, TRHR agonist 0 and D1 antag -43*.
`S=C(Nc1ccc(Cl)cc1)NC1CC2CCC(C1)N2Cc1ccccc1` (stereo not given) gave TRHR enhancer 3, D1 agonist 52*, D1 PAM 8, TRHR agonist 7 and D1 antag -43*.
For Cn1cccc1/C=N\NC(=O)C1COc2ccc(C(C)(C)C)cc2O1 (stereo not given) the results were TRHR enhancer -11, D1 agonist 0, D1 PAM 0, TRHR agonist 1 and D1 antag -16.
`CC(C)c1ccc(CNCCSc2nnnn2-c2ccccc2)cc1` gave TRHR enhancer 6, D1 agonist 56*, D1 PAM 6, TRHR agonist 0 and D1 antag 10.
CC(=O)c1ccc(OCc2cc(C(=O)N3CCC[C@H]3CO)no2)cc1 was read as TRHR enhancer 0, D1 agonist 3, D1 PAM -3, TRHR agonist 0 and D1 antag -25.
Screening COc1cc(OC)c(NC(=O)Cn2c(=O)c(C(F)(F)F)nc3ccccc32)cc1Cl returned TRHR enhancer 1, D1 agonist 1, D1 PAM 0, TRHR agonist 0 and D1 antag 6.
O=C(Cn1c(=O)n(Cc2ccc3c(c2)OCO3)c(=O)c2ccc(C(=O)NC3CCCCC3)cc21)Nc1ccccc1F was read as TRHR enhancer 0, D1 agonist 4, D1 PAM -2, TRHR agonist 1 and D1 antag -6.
`CCCCCc1cc(=O)oc2c(C(CCN3CCCCC3)c3cc(OC)c(OC)c(OC)c3)c(OC)cc(OC)c12` (stereo not given) gave TRHR enhancer 6, D1 agonist 18, D1 PAM 2, TRHR agonist 3 and D1 antag 15.
Screening COc1ccc(OCCSc2nc(C)c(Cc3ccccc3)c(=O)[nH]2)cc1 returned TRHR enhancer 1, D1 agonist 28, D1 PAM -1, TRHR agonist -1 and D1 antag -39*!.
`O=C1C(=O)c2c(C(=O)c3ccccc3)coc2-c2ccccc21` gave TRHR enhancer 3, D1 agonist 0, D1 PAM -2, TRHR agonist 0 and D1 antag -57*.
Screening OCCN1CCN(C(c2ccccc2Cl)c2sc3nc(-c4ccco4)nn3c2O)CC1 (stereo not given) returned TRHR enhancer -3, D1 agonist 5, D1 PAM -1 and TRHR agonist 0.
Cc1nc(N2CCCC2)c2nnn(Cc3ccccc3Cl)c2n1 was read as TRHR enhancer 2, D1 agonist 1, D1 PAM 1, TRHR agonist 0 and D1 antag 3.
For Cc1ccc(CNS(=O)(=O)c2cnc(N)nc2)cc1 the results were TRHR enhancer -4, D1 agonist 2, D1 PAM -6, TRHR agonist 0 and D1 antag 2.
`COc1ccc(-c2noc(CCC(=O)NCCCN3CCC(Cc4ccccc4)CC3)n2)cc1` gave TRHR enhancer 8, D1 agonist 56*, D1 PAM -10, TRHR agonist 3 and D1 antag -54*.
COc1ccc(OC)c(NC(=O)c2csnn2)c1 was read as TRHR enhancer 14, D1 agonist -1, D1 PAM 3, TRHR agonist 0 and D1 antag 3.
Screening CCN(CC)S(=O)(=O)c1ccc2c(c1)c(=O)c(C(=O)NCc1ccc(Cl)cc1)cn2C returned TRHR enhancer 8, D1 agonist 2, D1 PAM 4, TRHR agonist -1 and D1 antag -4.
`COc1ccc(-c2nc(NC(C)=O)sc2-c2ccccc2)cc1` gave TRHR enhancer -5, D1 agonist 3, D1 PAM -14, TRHR agonist -2 and D1 antag -32*.
For CC(=O)c1ccc(NC(=O)C(Cc2ccccc2)NS(=O)(=O)c2ccc3c(c2)CCC(=O)N3)cc1 (stereo not given) the results were TRHR enhancer 1, D1 agonist 1, D1 PAM 3, TRHR agonist 0 and D1 antag -11.
N#Cc1c(C(F)(F)F)cc(-c2cccs2)nc1SCC(=O)Nc1ccc(Cl)cc1 was read as TRHR enhancer -2, D1 agonist 81*, D1 PAM 2, TRHR agonist 14 and D1 antag 6.
`Cc1ccc(N2CC(NC(=O)C3CCCC3)CC2=O)cc1` (stereo not given) gave TRHR enhancer 4, D1 agonist -2, D1 PAM 0 and TRHR agonist 0.
CN1CCc2c(sc3c2C(=O)NC(c2ccc(C(C)(C)C)cc2)N3)C1 (stereo not given) was read as TRHR enhancer 0, D1 agonist 37*, D1 PAM 3, TRHR agonist 9 and D1 antag 2.
COC(=O)CCC(=O)Nc1cccc(C(=O)Nc2cccc(Cl)c2)c1 was read as TRHR enhancer 4, D1 agonist 31*, D1 PAM -2, TRHR agonist 0 and D1 antag 7.
For C/C=C(\C)C(=O)Nc1cccc(C2=NOC3(C2)C[C@H](C(N)=O)N(C(=O)CC#N)C3)c1 (stereo not given in full) the results were TRHR enhancer 24, D1 agonist 2, D1 PAM -5, TRHR agonist 0 and D1 antag -48*.
For Cc1ccc(CN2c3ccccc3-c3nc(SCC(=O)NCCc4ccccc4)ncc3S2(=O)=O)cc1 the results were TRHR enhancer 3, D1 agonist 4, D1 PAM -1, TRHR agonist 0 and D1 antag 27.
